The text below walks through data of PubChem BioAssay (NCI).

Structures are written as SMILES. The panel holds about 83,000 compounds, 20% with a hit somewhere; the sample as a whole holds those more often.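 Each cell line was grown in a 96-well plate and treated with one concentration of compound for 48 hours. Values below 10 were considered active.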 Unmarked numbers belong to inactive results. Active and inactive are the calls of the source.

Assay in all cases: NCI-60 one-dose screen, 48 h (100 = growth as untreated, 0 = no growth, -100 = all killed)
For one assay, the system named is NCI-H522 lung. To be noted: 10 µM unless noted.
The next assay has as its system COLO 205 colon. The conditions noted are these: 10 µM.
The subject of the next assay is RXF 393 renal. To be noted: 10 µM unless noted.
A further assay relates to M14 melanoma. To be noted: 10 µM unless noted.
The next assay concerns U251 CNS. The conditions noted are these: 10 µM unless noted.
For another assay, the system named is EKVX NSCLC. The conditions noted are these: 10 µM unless noted.
Another assay relates to TK-10 renal. The conditions noted are these: 10 µM unless noted.
The subject of another assay is CAKI-1 renal. To be noted: 10 µM unless noted.
A further assay concerns CCRF-CEM leukemia. The conditions noted are these: 10 µM unless noted.
The next assay deals with SR leukemia. To be noted: 10 µM.
A further assay deals with RPMI-8226 leukemia. The conditions noted are these: 10 µM unless noted.
For a further assay, the system named is SK-OV-3 ovarian. The conditions noted are these: 10 µM unless noted.
A further assay has as its system SW-620 colon. To be noted: 10 µM unless noted.
Another assay relates to HCT-116 colon. The conditions noted are these: 10 µM unless noted.
The next assay concerns MALME-3M melanoma. The conditions noted are these: 10 µM unless noted.
The next assay has as its system LOX IMVI melanoma. The conditions noted are these: 10 µM unless noted.
The test system of another assay is MOLT-4 leukemia. The conditions noted are these: 10 µM.
The subject of a further assay is BT-549 breast. To be noted: 10 µM.

For the compound `[Br][Pb]([c]1ccccc1)([c]1ccccc1)[c]1ccccc1`, the growth is -92.3% (active) in the assay on NCI-H522 lung; -98.7% (active) in the assay with COLO 205 colon; -83.2% (active) in the assay with RXF 393 renal; -100% (active) with M14 melanoma; -100% (active) in the assay with U251 CNS; -91.1% (active) in the assay with EKVX NSCLC. Moreover, the growth in the assay with TK-10 renal is -100% (active); in the assay with CAKI-1 renal it was -100% (active); in the assay on CCRF-CEM leukemia it was -21.5% (active); in the assay with SR leukemia, -37.8% (active); in the assay with RPMI-8226 leukemia, -29.8% (active); in the assay with SK-OV-3 ovarian, -100% (active). Moreover, the growth with SW-620 colon is -95.3% (active); in the assay with HCT-116 colon it was -100% (active).
With `CC(N)Cc1ccc(O)cc1` (centres undefined), the growth was 105% with NCI-H522 lung; 128% in the assay with COLO 205 colon; 98.6% with MALME-3M melanoma; 112% in the assay on RXF 393 renal; 99.2% in the assay with LOX IMVI melanoma; 107% in the assay with EKVX NSCLC. Also, the growth is 103% in the assay with CAKI-1 renal; 93.9% in the assay with CCRF-CEM leukemia; 83.4% with MOLT-4 leukemia; 55.4% in the assay with SR leukemia; 98.3% with RPMI-8226 leukemia; 126% in the assay with BT-549 breast. Besides, the growth with SW-620 colon is 103%; in the assay on HCT-116 colon, 100%.
As to `CN=C(NN)NN`, the growth with NCI-H522 lung was 107%; in the assay with COLO 205 colon, 129%; in the assay on MALME-3M melanoma, 103%; in the assay with RXF 393 renal, 109%; in the assay with M14 melanoma it was 105%; with LOX IMVI melanoma, 98.1%. The growth in the assay on EKVX NSCLC is 97%; in the assay with TK-10 renal, 125%; in the assay on CCRF-CEM leukemia, 87.2%; with MOLT-4 leukemia, 102%; with SR leukemia, 94.8%; with RPMI-8226 leukemia, 91.6%. The values for the growth with BT-549 breast and in the assay on HCT-116 colon were 106% and 109%, respectively.
For the compound `CC(C)CCC[C@@H](C)[C@H]1CC[C@H]2[C@@H]3CC=C4C[C@@H](OC(=O)Cc5ccc(N(CCCl)CCCl)cc5)CC[C@]4(C)[C@H]3CC[C@]12C`, the growth is 124% in the assay with NCI-H522 lung; 117% in the assay on COLO 205 colon; 108% in the assay on M14 melanoma; 104% in the assay on LOX IMVI melanoma; 106% in the assay on EKVX NSCLC; 159% with TK-10 renal. The growth is 97% in the assay with CAKI-1 renal; 120% with CCRF-CEM leukemia; 101% in the assay with SR leukemia; 108% in the assay on RPMI-8226 leukemia; 114% in the assay on SK-OV-3 ovarian; 103% in the assay on HCT-116 colon.
